“And” between values parts separate entries of the source, which are not always exact repeats. Equal entries are not always repeated. Inconclusive results are not listed. A call without a number means that no potency is given here. The source holds several records for some structures; these can differ, active in one and inactive in another. The source made the active and inactive calls. Calls come from the whole dose curve; as a rule, active = well fitted activation curve with a large enough effect in the repeat runs; inconclusive = weak or mixed curves; inactive = flat fitted curve, though single readings scatter.
experiment: A CellTox Green Cytotoxicity Assay to monitor cytotoxicity in HepG2 cells - 16 hour (AID 1224876); details: CellTox Green fluorescence; series mostly up to 76.8 µM; note: nearly all actives have a fitted effect of over 45% in size
From the text: National Center for Advancing Translational Sciences [NCATS]
NIH Chemical Genomics Center [NCGC]
U.S. Environmental Protection Agency [EPA]
National Institutes of Environmental Health Sciences [NIEHS]
National Toxicology Program [NTP]
Cell-based models are critical for drug discovery. Determining the natural cytotoxic effects resulting from test compounds is an essential research activity. A CellTox Green Cytotoxicity Assay to monitor cytotoxicity in real time of continues cell culture during 40 hours of the compound treatment was used to screen Tox21 10K library compounds in HepG2 cells. CellTox Green Cytotoxicity Assay is a nonlytic, homogeneous, biofluorescent method to measure cytotoxicity in cell culture after experimental manipulation. The assay system uses a proprietary asymmetric cyanine dye that is excluded from viable cells but preferentially stains the dead cell's DNA. […] Viable cells produce no appreciable increases in fluorescence. Therefore, the fluorescence signal produced by the binding interaction with dead cell DNA is proportional to cytotoxicity.
The mixture of HepG2 cell suspension and reagents were dispensed at 600cells/6 ul/well in 1536-well tissue culture treated black solid bottom plates using a Multidrop dispenser. After the assay plates were incubated at a 37 C/5% CO2 incubator for 5 hours, 23 nL of compounds dissolved in DMSO, positive and negative controls was transferred to the assay plate by a pintool work station. The plates were incubated at 37 C for 40 hours. The fluorescence intensity were measured at 0h, 8h, 16h, 24h, 32h and 40h time points using ViewLux plate reader during compound treatment.
Potency is the fitted concentration of half-maximal effect.

SMILES | Potency
S=c1nc[nH]c2nc[nH]c12 | inactive
CC1=C(/C=C/C(C)=C/C=C/C(C)=C/CO)C(C)(C)CCC1 | inactive
COCC(=O)O | inactive
CCCCOCCOCCOC(=O)CCCCC(=O)OCCOCCOCCCC | inactive
CC(C)(C)C1CCC(O)CC1 (stereo not given) | inactive
ClC1=C(Cl)C(Cl)(Cl)C(Cl)=C1Cl | inactive
CNC[C@H](O)[C@@H](O)[C@H](O)[C@H](O)CO | inactive
CCCCC(CC)COC(=O)/C=C\C(=O)OCC(CC)CCCC (stereo not given) | inactive
Cc1cc(Cc2ccc(N)c(C)c2)ccc1N | inactive
Cc1cc(O)cc(C)c1Cl | inactive
CCc1ccc(O)cc1 | inactive
NCc1cccc(CN)c1 | inactive
CCc1ccccc1O | inactive
OC[C@@H](O)[C@H](O)[C@H](O)[C@@H](O)CO | inactive
OCC#CCO | inactive
C=CC(=O)OCCCCCCCC(C)C | inactive
c1ccc2[nH]cnc2c1 | inactive
CCCCC(CC)C(=O)OCCOCCOCCOC(=O)C(CC)CCCC (stereo not given) | inactive
Nc1nc2ncc(CNc3ccc(C(=O)N[C@@H](CCC(=O)O)C(=O)O)cc3)nc2c(=O)[nH]1 | inactive
O=C1O[C@H](CO)[C@@H](O)[C@H](O)[C@H]1O | inactive

SMILES | Potency
Clc1cc(Cl)c(Cl)cc1Cl | inactive
CC1Cc2ccccc2N1NC(=O)c1ccc(Cl)c(S(N)(=O)=O)c1 (stereo not given) | inactive
CC(=O)[C@@]1(O)CC[C@H]2[C@@H]3CCC4=CC(=O)CC[C@]4(C)[C@H]3CC[C@@]21C | inactive
COCC(C)O (stereo not given) | inactive
NCCNCCNCCNCCN | inactive
NCCc1ccc(O)c(O)c1 | inactive
COC(=O)c1ccccc1O | inactive
CC1=CC[C@H]2C[C@@H]1C2(C)C | inactive
NC(=O)NNc1ccccc1 | inactive
Nc1cc(-c2ccncc2)c[nH]c1=O | inactive
NC(=O)/N=N/C(N)=O | inactive
O=S(=O)(Oc1ccc(Cl)cc1Cl)c1ccccc1 | inactive
CCCCCCCCCCC=CC1CC(=O)OC1=O (stereo not given) | inactive
C[C@@H](O)[C@H]1C(=O)N2C(C(=O)O)=C(S[C@@H]3CN[C@H](C(=O)N(C)C)C3)[C@H](C)[C@H]12 | inactive
O=C(Oc1ccccc1)c1ccc(O)cc1 | inactive
C=C(C)C(=O)OCCCCCC | inactive
O=C(Cl)c1c(Cl)c(Cl)c(C(=O)Cl)c(Cl)c1Cl | inactive
CCCCCCCCCCCCOCC1CO1 (stereo not given) | inactive
CCCCCCCCCC(=O)O | inactive
CCCCCCCCCCCCN | inactive and 19.5 µM (active)

From PubChem BioAssay (Tox21)
